Screening results from PubChem.
IL1B secr inh – inflammasome signaling inhibition, IL-1 beta readout; AID 743279; activity change, % at 57.5 µM; hit rate 4.7% among 360,000; THP-1 LPS/ATP IL-1B secretion, AlphaLISA, 16 h; stronger effect = lower value; in the data active = activity change below about -50%; inconclusive = mostly about -30% to -49%
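Secreted IL-1B measured by AlphaLISA bead assay after 16 h compound exposure of THP-1 cells; compounds (final up to 57.5 uM) added 1 h before LPS (250 ng/mL) and ATP (1.25 mM) stimulation; lower signal means less secretion.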
12-LOX inh – blocks human arachidonate 12S-lipoxygenase | AID 1671190 | Potency, µM (top dose mostly 108 µM), for the others: at the top dose activity change, negative = inhibition, hits mostly inhibitors | P18054 | purified 12hLO, xylenol orange hydroperoxide absorbance | hit rate 1.1% among 580,000; note: potency is the fitted concentration of half-maximal effect
Target sequence (P18054 whole entry, looked up): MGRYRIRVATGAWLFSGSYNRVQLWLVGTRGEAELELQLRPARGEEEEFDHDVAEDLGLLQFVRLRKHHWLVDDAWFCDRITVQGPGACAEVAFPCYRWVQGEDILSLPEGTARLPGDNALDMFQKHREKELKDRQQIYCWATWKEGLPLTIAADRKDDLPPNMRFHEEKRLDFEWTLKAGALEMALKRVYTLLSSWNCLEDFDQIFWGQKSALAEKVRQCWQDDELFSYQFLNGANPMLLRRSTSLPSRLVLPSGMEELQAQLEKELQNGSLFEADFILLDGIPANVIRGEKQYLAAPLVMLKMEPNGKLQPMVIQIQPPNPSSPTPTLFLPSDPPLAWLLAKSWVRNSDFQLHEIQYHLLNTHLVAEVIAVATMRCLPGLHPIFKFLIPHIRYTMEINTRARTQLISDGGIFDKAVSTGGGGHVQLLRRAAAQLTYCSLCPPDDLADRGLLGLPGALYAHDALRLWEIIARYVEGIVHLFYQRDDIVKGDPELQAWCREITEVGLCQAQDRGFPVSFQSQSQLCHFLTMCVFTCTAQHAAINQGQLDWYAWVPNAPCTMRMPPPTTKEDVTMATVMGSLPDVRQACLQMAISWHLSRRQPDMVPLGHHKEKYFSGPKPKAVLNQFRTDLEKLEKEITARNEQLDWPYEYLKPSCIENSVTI
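Purified human 12hLO (150 nM final) in 25 mM Hepes, 0.01% Triton X-100, pH 7.0 was preincubated 15 min at room temperature with compound. Then 40 uM arachidonic acid was added, 30 min. Hydroperoxide was read by Fe-XO absorbance ratio 573/405 nm.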
DT40 TDP1 CPT – growth inhibition of DT40 Tdp1-/-;hTDP1 cells with camptothecin (screen for TDP1 inhibitors); hit rate 12% among 420,000; Potency, µM (doses to about 46.2 µM), for inactives: top-dose activity change, negative = growth inhibition, most hits filed as inhibitors; AID 686979; chicken DT40 Tdp1-/-;hTDP1 cells + 20 nM CPT, ATP luminescence, 48 h; note: potency is the fitted concentration of half-maximal effect; nearly all actives have a fitted effect of over 55% in size
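Chicken DT40 Tdp1-/- cells stably complemented with human TDP1 were seeded at 400 cells/well in medium containing 20 nM camptothecin, exposed to pin-transferred compounds, and grown at 37 °C for at least 48 hr. Viability was read as ATP luminescence.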
DT40 TDP1 no CPT – qHTS for Inhibitors of human tyrosyl-DNA phosphodiesterase 1 (TDP1): qHTS in cells in absence of CPT; DT40 Tdp1-/- hTDP1 cells, no CPT, ATP luminescence, 48 h; Potency, µM (doses to about 46.2 µM), for inactives: top-dose activity change, negative = growth inhibition, usual class: inhibitors; hit rate 15% among 420,000; AID 686978, 2013; note: potency is the fitted concentration of half-maximal effect; nearly all actives have a fitted effect of over 55% in size
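Camptothecin absent (DMSO only). Human TDP1-complemented DT40 knockout cells, 400 cells/well, 37 °C for minimum 48 hr; ATP measured via CellTiter-Glo, 30 min dark incubation, luminescence.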
HT1080 IDH1KD tx – toxicity to HT-1080 IDH1 knockdown cells (counter line). HT-1080 IDH1 knockdown viability, ATP luminescence, 48 h. Potency, µM (series often up to 46.1 µM), for the others: top-dose activity, negative = toxicity, usual class: cytotoxic. hit rate 2% among 360,000. AID 686971;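 note: potency is the fitted concentration of half-maximal effect; 0% = DMSO wells and -100% = cell-free medium wells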
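Luminescent ATP read-out (CellTiter-Glo, 10 min at room temperature) after 48 h compound exposure at 37 °C gave viability of IDH1-knockdown HT-1080 cells. Activity was normalised to DMSO and cell-free wells, then fitted as concentration-response curves.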
HT1080-NT tox – kills 2HG-producing HT-1080-NT fibrosarcoma cells; hit rate 1.6% among 360,000; HT-1080-NT fibrosarcoma viability, CellTiter-Glo ATP luminescence, 48 h; Potency, µM (series often up to 46.1 µM), for the others: at the top dose activity, negative = less viability, usual class: cytotoxic;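 note: NT is the 2HG producing partner of a matched IDH1 knockdown line; potency is the fitted concentration of half-maximal effect; 0% = DMSO-treated cells and -100% = media-only wells without cells; nearly all actives have a fitted effect of over 55% in size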
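Luminescent CellTiter-Glo readout after 48 hours of compound exposure at 37 degrees C defined viability of HT-1080-NT cells. Activity was normalized to DMSO wells and cell-free media wells; concentration-response curves were fitted and assigned curve classes.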
Starred values were filed as active, the others as inactive; i = inactive; u = inconclusive; x = no result shown; [ ] = dose if it differs, or a comment. The full list was thinned out, with hits kept by preference. Unless noted, calls come from the whole dose curve; as a rule, active = well fitted curve in the direction sought with a large enough effect; inconclusive = small, poorly fitted or top-dose-only effect, or another doubt; inactive = no such curve, though single readings can be large; an effect the other way counts as inactive or inconclusive. Unless noted, % is set by controls: 0 for no effect and ±100 for the full control effect.

SMILES	IL1B secr inh	12-LOX inh	DT40 TDP1 CPT	DT40 TDP1 no CPT	HT1080 IDH1KD tx	HT1080-NT tox
O=C(COC(=O)c1cnc(Cl)c(Cl)c1)Nc1cccc(S(=O)(=O)N2CCOCC2)c1	-20	-16%	-14%	-17%	0%	-7%
COc1ccc(O)c(/C=N/NC(=O)c2ccc(CSc3nc(C)cc(C)n3)cc2)c1	59	-5%	4.6µM*	2.9µM*	u	u
CC1=C(C(=O)Nc2ccc(CC(=O)NCc3ccc(OC(C)C)cc3)cc2)SCCO1	62	-13%	0.16µM*	0.18µM*	u	u
COC(=O)C1C(=O)c2c([nH]c(C(=O)OC3CCCCC3)c2C)CC1C (centres undefined)	u	469%	u	u	6%	-5%
CCCOc1ccc(CNC(=O)C2=C(c3ccccc3)c3cc(Cl)ccc3S(=O)(=O)N2C)cc1	x	-1%	x	x	x	x
COc1ccc([C@H]2CC(=O)C=C(c3ccc(Cl)c(Cl)c3)C2)cc1	u	-4%	-25%	-8%	-28%	-15%
CC(C)C[C@H]1CNC(=O)C(=O)N1C[C@@H]1CCCN1C[C@H](CC(C)C)N1C[C@H](Cc2ccccc2)N(CCc2ccccc2)C(=O)C1=O	-6	-23%	u	u	8%	-13%
COc1ccc(-c2nc(C#N)c(NCCc3ccccc3)o2)cc1	-4	-9%[57.4 µM]	15µM*	14µM*	20%	-10%
Cc1ccc(S(=O)(=O)N2CCCCC2)cc1NC(=O)CN1CCCC1c1cccs1 (centres undefined)	24	8%	-25%	-24%	-1%	0%
ClCCn1cnc2c(SCc3ccccc3)ncnc21	-55*	1%	u	1.8µM*	u	1%
O=c1[nH]cccc1NS(=O)(=O)c1ccccc1Cl	x	35µM*	x	x	x	x
COC(=O)c1ccc(NC(=O)COc2ccc3c(C)cc(=O)oc3c2)cc1	x	32%	x	x	x	x
CC(C)(C)[C@@H]1COC(=O)[C@H](Cc2ccc(F)cc2)CC/C=C\C[C@H](CC(=O)N(CCO)Cc2ccccc2)C(=O)N1	u	0%	9.2µM*	9.2µM*	u	u
COc1ccc(-c2csc(NC3OC(=O)c4c3ccc(OC)c4OC)n2)cc1 (centres undefined)	x	3%	x	x	x	x
CC(C)(C)OC(=O)N1CCCN(C(c2ccnc3ccccc23)c2nnnn2-c2ccc3c(c2)OCCO3)CC1 (centres undefined)	-13	u	u	3.7µM*	u	23µM*
COc1ccc(CNC(=O)Cc2c(C)c3ccc(OC(C)=O)cc3oc2=O)cc1OC	x	-12%	x	x	x	x
COc1ccccc1NC(=O)Nc1nc(CC(=O)N2CCN(c3ccc(F)cc3)CC2)cs1	-9	-9%	u	u	-30%	-18%
Cc1cc(NC(=O)COc2cccnc2[N+](=O)[O-])no1	-9	11%	-1%	-16%	7%	-2%
CCc1ccc(-n2c(SCC(=O)NC(C)CC)nc3n[nH]c(C)c3c2=N)cc1 (centres undefined)	x	-1%	5.8µM*	5.2µM*	x	x
CCOc1ccc(/C=N/NC(=O)NC23CC4CC(CC(C4)C2)C3)cc1O	-16	u	u	u	-22%	-15%
CCCn1c(N)c(C(=O)CSc2ccc3ccccc3n2)c(=O)n(C)c1=O	x	12%	x	x	x	x
CC1=C(C(=O)OCc2ccc(C)cc2)C(c2ccccc2F)CC(=O)N1 (centres undefined)	x	0%	u	u	x	x
Cc1cc(C(=O)NCC2(COc3ccc(S(C)(=O)=O)cc3)C[C@@H](O)[C@@H](O)C2)no1 (some centres undefined)	x	64%[176 µM]	x	x	x	x
COc1ccc(N2CCN(CCNC(=O)Nc3ccc([N+](=O)[O-])cc3OC)CC2)cc1	-18	u	29µM*	23µM*	-28%	-2%
COc1ccc(OC)c(S(=O)(=O)N(C)CC(=O)N2CCN(c3ccc(F)cc3)CC2)c1	-2	1%	-25%	-21%	-4%	-1%
SMILES	IL1B secr inh	12-LOX inh	DT40 TDP1 CPT	DT40 TDP1 no CPT	HT1080 IDH1KD tx	HT1080-NT tox
COc1ccc(N(Cc2cc3ccc(C)cc3[nH]c2=O)C(=O)c2ccco2)cc1	-15	0%	23µM*	21µM*	19%	15%
COc1ccc(N2C(=O)N3[C@H](c4cccc(C)c4)[C@@H]4C(=O)N(Cc5ccccc5)C(=O)[C@@H]4[C@]3(Cc3ccccc3)C2=O)cc1	3	-8%	12µM*	13µM*	9%	6%
CCCOc1cccc(-c2cc(C(=O)N/N=C/c3ccccn3)c3ccccc3n2)c1	-98*	492%	12µM*	9.2µM*	u	-28%
CC(C)Oc1cccc(C2NC(=O)c3ccccc3O2)c1 (centres undefined)	-5	-23%	-6%	-14%	2%	-3%
Cc1ccc(Cl)cc1NC(=O)c1cc(-c2ccc3c(c2)OCCO3)on1	x	-28%	15µM*	u	x	x
Cc1ccc(C)n1-c1nc2ccc(C(=O)Nc3ccc(C(N)=O)cc3)cc2s1	x	-6%	x	x	x	x
Cc1ccc(C)c(-n2cc(CNCCCn3cccn3)c(-c3ccccc3)n2)c1	u	0%	23µM*	21µM*	u	21µM*
O=C(c1cc(F)ccc1F)N1CCC2(CC1)NC(=O)N(Cc1ccc(F)cc1)C2=O	x	27%	x	x	x	x
N#C/C(=C/c1cccc([N+](=O)[O-])c1)C(=O)Nc1ccccc1O	-7	1%	3.7µM*	u	-2%	-2%
O=C(Nc1ccc(Br)cc1)c1cc(-c2ccc3c(c2)OCO3)on1	0	19%	2%	1%	10%	u
CCOC(=O)N(O)c1ccc(C=Cc2ccccc2)cc1	u	-16%	12µM*	15µM*	0%	3%
O=c1oc(-c2ccc(F)cc2)nn1CC(O)COc1ccc(-c2ccccc2)cc1 (centres undefined)	x	-5%	x	x	x	x
Cc1cccc(C)c1NC(=O)CCCSc1nnc(-c2ccc(Cl)cc2)n1-c1ccccc1	i	-12%	23µM*	16µM*	u	-6%
c1ccc(-c2nnc3sc(-c4ccncc4)nn23)cc1	-51*	-16%	-19%	-21%	-3%	-4%
Cc1cc(C(=O)N/N=C/c2c(CO)cnc(C)c2O)c2ccccc2n1	162	1%	u	u	21µM*	u
CC(C)(C)c1ccccc1NC(=S)NC1CCCC1	11	u	u	u	-1%	-1%
CCOCCCNC(=O)N1CC(Oc2ccc(-c3nc(C)no3)cc2)C1	x	-6%	x	x	x	x
C#Cc1ccc(CN2CCN(CCCc3ccccc3)C(CCO)C2)cc1 (centres undefined)	-55*	6%	-14%	u	-15%	-1%
